Test results published in PubChem BioAssay AID1745848 (National Center for Advancing Translational Sciences (NCATS), 2022).
In all, about 2,100 compounds went through this assay and about 940 (45%) were called active. Another 48% or so got no clear call; they are omitted. The call rests on the fitted dose curve; in most records, active means well fitted inhibition curve with a large enough effect; inconclusive means small, poorly fitted or top-dose-only effect; inactive means no such curve, though single readings can be large or run the other way. The set was probably picked from earlier hits. This is one part of the list.

Experiment: Confirmatory qHTS for Inhibitors of ATXN expression; further: nearly all actives have a fitted effect of over 65% in size
Conditions: ATXN2-luciferase reporter cells, luminescence, 24 h; series mostly up to 11.5 µM
Summary of the method: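 Cells carrying ATXN2-luciferase reporter exposed 24 h at 37 C to compound. Viability then read by CellTiter-Fluor (25 uM GF-AFC, 30 min), followed by SteadyGlo luminescence; medium-only wells set 100% inhibition.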
Potency means the concentration at half of the fitted maximal effect.

Compound	Potency
CCSc1ccc(-c2cc(NC=O)c3ncc(-c4cccc(C(=O)NCCN(C)C)c4)n3c2)cc1	3.16 µM (active)
O=C(NC1=CC(=O)c2ccccc2C1=O)c1ccccc1	14.1 µM (active)
CCN1CCN(c2ccc(S(=O)(=O)N3CCCCC3)cc2NC(=O)c2ccc([N+](=O)[O-])s2)CC1	3.16 µM (active)
COC(=O)c1ccc(N2CCOCC2)c(NC(=O)Nc2cccc(OC)c2)c1	inactive
CC1=CC(C)(C)Nc2ccc(OC(=O)CN3C(=O)CCC3=O)cc21	3.55 µM (active)
Cc1cc(C)cc(C(=O)NC(=S)Nc2ccc(-c3cc4ccccc4oc3=O)cc2)c1	4.47 µM (active)
COc1ccc(CNCC(O)(c2ccc(Cl)cc2)c2ccc(Cl)cc2)cc1OC	3.16 µM (active)
CN1C2CCC1/C(=C\c1ccccc1)C(=O)/C2=C\c1ccccc1	14.1 µM (active)
Cc1ccc(C(C)C)c(OCc2ccc(C(=O)N/N=C/c3ccc(O)cc3O)cc2)c1	1.58 µM (active)
Cc1cccc2sc(NNC(=O)c3ccc(S(=O)(=O)N4CCCC(C)C4)cc3)nc12 (stereo not drawn)	7.94 µM (active)
CC1(C(=O)NC2CCN(Cc3ccccc3)CC2)CCN1Cc1ccc2ccccc2c1 (stereo not drawn)	2.51 µM (active)
O=C(NN=Cc1c(O)ccc2ccccc12)c1ccc2c(c1)OCO2	2 µM (active)
CC[n+]1c(C=C2C=C(C)OC(C)=C2)sc2ccccc21	6.31 µM (active)
Cc1csc2ncnc(NC3CCN(Cc4ccccc4)CC3)c12	0.794 µM (active)
CCCC(=O)NC(c1ccc(OC)c(OC)c1)c1cc(Cl)c2cccnc2c1O (stereo not drawn)	2.51 µM (active)
Cc1sc2ncnc(NCC(O)c3ccc([N+](=O)[O-])cc3)c2c1C (stereo not drawn)	3.16 µM (active)
O=C(CN1C(=O)c2ccccc2S1(=O)=O)N1CCc2ccccc21	0.447 µM (active)
NS(=O)(=O)c1ccc(CCNc2nn3c(-c4cccc(OC(F)(F)F)c4)cnc3s2)cc1	3.55 µM (active)
CC1CCN(Cc2c(C(=O)N/N=C/c3ccccc3O)nnn2-c2nonc2N)CC1	1.78 µM (active)
O=C(/C=C\c1ccccc1)NCC(=O)N/N=C/c1ccc(O)cc1O	15.8 µM (active)
N#CC1=C(N)N2C(=C(C#N)C1c1cccc(Br)c1)Nc1ccccc12 (stereo not drawn)	3.16 µM (active)
COC(=O)c1ccc(/C=C2/SC(=S)N(CCCC(=O)Nc3ccccn3)C2=O)cc1	14.1 µM (active)

Compound	Potency
COc1cc(CC(=O)Nc2nc(-c3ccc(F)c(F)c3)cs2)cc(OC)c1OC	3.98 µM (active)
COc1ccc(Nc2nc(N3CCCC3)c3ccccc3n2)cc1	15.8 µM (active)
CC(=O)Nc1sc2c(c1-c1nc3ccccc3s1)CN(C(C)C)CC2	10 µM (active)
NC(c1ccccc1)c1csc(NC(=O)Nc2ccccc2Oc2ccccc2)n1 (stereo not drawn)	3.16 µM (active)
CCc1cc(-c2nnn(CCC3COCCO3)c2CC)ccc1-c1cn(CCc2c[nH]c3ccccc23)nn1 (stereo not drawn)	8.91 µM (active)
COc1ccc(-c2cc(C3CCN(c4ccc(C(C)=O)cc4[N+](=O)[O-])CC3)[nH]n2)cc1	15.8 µM (active)
CCC(=O)NC(c1ccco1)c1cc(Cl)c2cccnc2c1O (stereo not drawn)	2.82 µM (active)
CC(C(=O)c1ccc(-c2ccccc2)cc1)[n+]1cccc(NC(=O)c2ccccc2)c1 (stereo not drawn)	inactive
COc1ccc(NC(=O)c2cc(-c3cc(Cl)ccc3OC)n[nH]2)cc1OC	0.631 µM (active)
CC(=O)NC(c1ccc(C)cc1)c1cc(Cl)c2cccnc2c1O (stereo not drawn)	2.51 µM (active)
Cc1c(N=C2N=C(NC(=O)Nc3ccc(Cl)cc3)c3ccccc32)c(=O)n(-c2ccccc2)n1C	inactive
COc1cccc2c1C(=O)c1c(O)c3c(c(O)c1C2=O)C[C@](O)(C(C)=O)C[C@H]3O[C@@H]1C[C@@H](N)[C@@H](O)[C@@H](C)O1	0.282 µM (active)
Oc1c(CN2CCN(c3ccccc3)CC2)cc(Br)c2cccnc12	1.26 µM (active)
COc1ccc(C(NC(=O)c2cccnc2)c2cc(Cl)c3cccnc3c2O)cc1OC (stereo not drawn)	2.51 µM (active)
CCOc1ccc(CCNC(=O)c2ccc(OCc3c(C)noc3C)cc2)cc1OCC	inactive
CCOC(=O)c1c(NC(=O)/C=C/C(=O)O)sc(C)c1-c1ccc(Cl)cc1	25.1 µM (active)
Nc1ccn([C@@H]2O[C@H](CO)[C@@H](O)C2O)c(=O)n1 (stereo partly drawn)	3.55 µM (active)
C=CCNc1oc(-c2ccc(Cl)cc2)nc1C#N	inactive
Cc1cccc(OCCn2cc(/C=N/NC(=O)c3ccncc3)c3ccccc32)c1	inactive
COc1cccc(OC)c1C(=O)OCC(=O)NC(=O)NCc1ccccc1	inactive
NC(=O)c1cc([N+](=O)[O-])ccc1NCc1ccc(N)cc1	4.47 µM (active)
COC(=O)c1ccccc1S(=O)(=O)NNC(=O)Nc1ccccc1	inactive

Compound	Potency
Cc1ccc(F)cc1-c1cc2nc(NCCCN(C)C)n(C)c(=O)c2s1	17.8 µM (active)
O=C(Nc1nc(-c2ccccc2)cs1)c1ccccc1NS(=O)(=O)c1ccc(F)cc1	2 µM (active)
Cc1ccc(CN2CC(C(=O)Nc3ncc(C)s3)CC2=O)cc1 (stereo not drawn)	1.78 µM (active)
O=C(N/N=C/c1cc(Br)ccc1O)c1ccncc1	0.794 µM (active)
Cn1c(/C=C/c2ccc(Cl)cc2)c([N+](=O)[O-])c(=O)n(C)c1=O	22.4 µM (active)
O=C(CCN1C(=O)C2CC=CCC2C1=O)Nc1nc(-c2ccc(F)c(F)c2)cs1 (stereo not drawn)	inactive
CCc1c2c(nc3ccc(OC(=O)N4CCC(N5CCCCC5)CC4)cc13)-c1cc3c(c(=O)n1C2)COC(=O)[C@]3(O)CC	0.316 µM (active)
COc1ccc(/C(N)=N/OC(=O)N2CCOCC2)cc1	inactive
Cc1ccc(Cc2cnc(N3C(=N)SC(C)C3=O)s2)cc1 (stereo not drawn)	inactive
CC(N)c1csc(NC(=O)c2cc(C(C)(C)C)nn2Cc2ccccc2)n1 (stereo not drawn)	3.16 µM (active)
Cc1cc2nc(-c3nnnn3Cc3ccccc3)c(=O)[nH]c2cc1C	inactive
CCc1cc(-c2[nH]ncc2-c2ccc(OC)cc2)c(O)cc1O	3.98 µM (active)
CC(=O)C(C(C)=O)c1c(Cl)c(O)c(O)c2c(C(=O)c3ccccc3)coc12	5.62 µM (active)
CCCCNC(=NCc1cccc(C(F)(F)F)c1)Nc1ccccc1	3.16 µM (active)
C/C(=N\NC(=O)c1cccc2ccccc12)c1ccccn1	0.708 µM (active)
O=C(NCC(=O)N1CC(O)CC1C(=O)N1CCCC1C(=O)OCc1ccccc1)OCc1ccccc1 (stereo not drawn)	3.16 µM (active)
CN(C)S(=O)(=O)c1ccc(-c2csc(N/N=C/c3ccco3)n2)cc1	2.82 µM (active)
COc1cccc(CNCCc2c[nH]c3ccccc23)c1OCc1ccc(F)cc1	3.98 µM (active)
O=S(=O)(c1ccc(F)cc1)c1snnc1-c1ccccc1	15.8 µM (active)
COc1cccc(/C=N/Nc2ncc(C(F)(F)F)cc2Cl)c1O	1.58 µM (active)
O=C1/C(=C/c2ccc([N+](=O)[O-])cc2)C=C(c2ccccc2)N1c1ccc(O)cc1	2.51 µM (active)
O=C(N/N=C/c1cc([N+](=O)[O-])ccc1O)c1ccc(COc2ccc3c(c2)CCC3)o1	3.55 µM (active)

Compound	Potency
Cc1c(C(=O)Nc2ccc(-c3nnc4n3CCCCC4)cc2)oc2c1ccc1ccccc12	3.16 µM (active)
OC(c1ccccc1)(c1nc(/C=C/c2ccc(C(F)(F)F)cc2)cs1)C(F)(F)F (stereo not drawn)	35.5 µM (active)
CCCCCCn1c2c(c(=N)c3c1CCC3)CCC2	3.98 µM (active)
O=C(N/N=C/c1sc(N2CCOCC2)nc1-c1ccccc1)c1ccccc1O	28.2 µM (active)
Cc1ccc(/C=C2\SC(=S)N(CCCC(=O)Nc3cccnc3)C2=O)cc1	2.24 µM (active)
Cc1nc2ccc(NC(=O)c3ccc(S(=O)(=O)N(C)c4ccccc4)cc3)cc2s1	2.24 µM (active)
CCOC(=O)N1CCN(Cc2cc(Cl)c3cccnc3c2O)CC1	1.58 µM (active)
CC1(C)Cc2c(c(N3CCOCC3)nc3sc4c(NN)ncnc4c23)CS1	8.91 µM (active)
COc1cccc(-c2nc(N3CCN(C)CC3)c3ccccc3n2)c1O	3.16 µM (active)
COc1ccc(/C=N/NC(=O)c2cccc([N+](=O)[O-])c2)c2ccccc12	3.16 µM (active)
Cc1cc2oc3ccc(NCCC4CCCN4C)cc3c(=O)c2cc1C (stereo not drawn)	31.6 µM (active)
O=c1c(Cc2ccccc2)c(O)nc2n1CCS2	inactive
Cc1[nH]c(-c2ccc(F)cc2)cc1C(=O)N1CCN(c2ccc(Cl)cc2)CC1	25.1 µM (active)
COc1ccc(CC(N)c2csc(NC(=O)c3ccccc3OC)n2)cc1 (stereo not drawn)	inactive
COc1ccc(CNC(=O)Nc2nc(C(N)Cc3ccc(Cl)cc3)cs2)cc1 (stereo not drawn)	28.2 µM (active)
COc1ccccc1C(=O)NNC(=S)NC(=O)c1ccco1	6.31 µM (active)
CCCCC1C(=O)CC[C@H]2[C@@H]1CC(=O)[C@@H]2C/C=C\CCCC(=O)O (stereo partly drawn)	inactive
Cc1ccccc1C(=O)/C(C#N)=N/Nc1c(C)n(C)n(-c2ccccc2)c1=O	3.55 µM (active)
COc1ccccc1-c1cc2nc(-c3ccccc3)cc(N3CCN(C(=O)c4ccco4)CC3)n2n1	12.6 µM (active)
Cc1cc(NC(=O)CSc2nc3c(sc4ccccc43)c(=O)n2CCCN2CCOCC2)n[nH]1	1.58 µM (active)
CC1(C)Cc2ccccc2C(NNC(=O)c2ccccn2)=N1	15.8 µM (active)
CCOC(=O)c1ccc(NC(=O)c2nc[nH]c2C(=O)N[C@H](C)c2ccccc2)cc1	inactive
